Bioassay records deposited in PubChem BioAssay by National Center for Advancing Translational Sciences (NCATS).
D1 agonist: activates the human D1 dopamine receptor | P21728 | activation, % at 2 µM | HEK293 T-REx D1 cells, calcium flux, agonist mode | 360,000 tested, 1% active; further: 0% is about no effect
Target sequence (P21728 whole entry, looked up): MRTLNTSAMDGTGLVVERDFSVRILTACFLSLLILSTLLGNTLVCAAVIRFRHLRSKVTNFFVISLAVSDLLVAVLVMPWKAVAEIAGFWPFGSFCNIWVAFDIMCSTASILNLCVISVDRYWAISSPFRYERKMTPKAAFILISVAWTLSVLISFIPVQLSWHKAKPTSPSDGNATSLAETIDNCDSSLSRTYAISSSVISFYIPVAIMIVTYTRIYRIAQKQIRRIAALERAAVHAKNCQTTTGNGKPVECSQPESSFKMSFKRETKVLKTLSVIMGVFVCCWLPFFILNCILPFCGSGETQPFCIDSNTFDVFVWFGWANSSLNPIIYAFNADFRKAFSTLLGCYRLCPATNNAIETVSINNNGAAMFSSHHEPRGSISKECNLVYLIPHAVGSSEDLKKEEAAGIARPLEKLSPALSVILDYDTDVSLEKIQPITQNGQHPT
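Agonism was scored from calcium flux recorded over 180 s (1 read/s) after pintool compound addition, following a 10-cycle baseline. Cells were inducible force-coupled HEK293 TREx D1, plated overnight at 30 C and loaded with no-wash calcium dye.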
D1 antagonist: human D1 dopamine receptor antagonism. 360,000 tested, 3.2% active. HEK293 TREx D1 cells, calcium flux, dopamine EC80; active compounds read low. activity change, negative = inhibition, % at 10 µM. P21728; in the data active means activity change below about -30%; further: on the % scale 0 is the no-effect control and ±100 the full control effect
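Tetracycline-induced HEK293 Trex D1 cells, force-coupled to calcium, dye-loaded; compounds added and read 180 s, then EC80 dopamine added and calcium flux tracked kinetically another 180 s.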
D1 potentiator: human D1 dopamine receptor positive modulation | P21728 | HEK293 TREx D1 cells, calcium flux, dopamine EC20 potentiation | potentiation, % at 10 µM | 360,000 tested, 0.036% active | AID 504651; in the data active means potentiation above about 30%; further: 0% is about no effect
TRHR PAM: allosteric enhancers of human TRH receptor | 360,000 tested, 0.66% active | P34981 | AID 493056 | enhancement, % at 2 µM | TRHR cells, fluo-8 calcium fluorescence, EC20 TRH enhancement; in the data active means enhancement above about 30%; further: 0% is about no effect
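TRHR-expressing cells loaded with fluo-8 calcium dye were read kinetically (ex 480/em 530) during compound addition, then stimulated with an EC20 of TRH (10 nM final). Enhancement of the Gq-mediated intracellular calcium response was scored.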
TRHR ag: activates the human TRH receptor. P34981. TRHR cells, calcium flux fluo-8, FDSS agonist mode. activation, % at 2 µM. 360,000 tested, 0.18% active; further: 0% is about no effect
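Fluo-8-loaded TRHR cells; 10 s baseline, compound added, kinetic Ca2+ fluorescence read 1/s, agonist mode.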
Active calls of the source: *; . = no result given; ! = not active in a repeat. In the library only some 4.7% were active in any assay of this set; here they are far more common. Unless noted, no stated cut-off is given here; in the data, active means activation above about 30%; inactive means the rest.

SMILES | D1 agonist | D1 antagonist | D1 potentiator | TRHR PAM | TRHR ag
CN(C)S(=O)(=O)c1ccc(Cl)c(NC(=O)COC(=O)CCC(=O)c2cccs2)c1 | 6.5 | -6.1 | -6.4 | -3.1 | -0.3
CCC1CCCCN1CCCNC(=O)C1CCCN(c2nn3c(=O)cc(C)nc3s2)C1 (centres undefined) | 3.3 | -2.4 | -6.4 | -1.6 | -0.1
N#Cc1cc2ccccc2nc1SCC(=O)Nc1ccc(S(=O)(=O)N2CCCC2)cc1 | 40.7* | -4.7 | 5.4 | -2.0 | 9.0
O=S(=O)(c1ccc2nc(N3CCN(c4ccc(F)cc4)CC3)ccc2c1)N1CCCCC1 | 3.7 | 14.3 | -0.6 | 7.5 | 0.1
CC(C)c1ccc(C2NC(=O)NC3=C2CCc2ccccc23)cc1 (centres undefined) | 2.5 | -3.4 | 0.1 | 8.0 | -1.0
CCOC(=O)C1CCCN(C(=O)C2CCN(S(=O)(=O)c3cnc[nH]3)CC2)C1 (centres undefined) | 3.1 | -41.0* | -0.9 | 13.4 | 0.4
Cc1nn(-c2ccc(F)cc2)c2nc(N)c(C#N)c(-c3ccc(O)c(O)c3)c12 | 0.3 | -45.9* | -8.8 | -7.6 | 1.3
COc1ccc(-n2c(=O)c3c(c4cc(OC)ccc4n3C)n(Cc3cc(C)ccc3C)c2=O)cc1 | -1.3 | -74.2* | -3.2 | 3.5 | -0.1
Cc1cccc(NC(=O)CSc2nc(C)c(Cc3ccccc3)c(=O)[nH]2)c1C | 1.1 | -31.4*! | -5.9 | -4.2 | -0.8
COc1ccc(CC(=O)NC(=S)Nc2ccc(S(=O)(=O)NC(C)(C)C)cc2)cc1 | 15.6 | -2.5 | 7.1 | 4.3 | 3.7
Cc1ccc(C)c(NC(=O)CCc2c(C)n(C)c3cc(-c4ccccc4C)nn3c2=O)c1 | 1.4 | 14.8 | -3.0 | -1.9 | -0.9
CSc1ccc(CCNC(=O)c2ccc(-n3c(C)cc4c3CCCC4)cc2)cc1 | 13.1 | 0.3 | -2.9 | 2.0 | 0.5
CCOCCn1cnc2sc(C(=O)NCCCN3CCOCC3)c(C)c2c1=O | 4.0 | -6.6 | -4.0 | -4.6 | 0.7
Cc1cc2oc(C(=O)Nc3ccc(S(N)(=O)=O)cc3)cc(=O)c2cc1C | 0.5 | -58.1* | -1.9 | 19.9 | 0.2
CC1(C)CC(=NO)CC(C)(C)N1 | 2.9 | -32.2* | 0.8 | 3.3 | -0.1
CN(Cc1ccccc1)c1oc(COc2ccccc2F)nc1C#N | 28.9 | -33.0* | . | 4.7 | -0.5
O=C(NCc1ccccc1Cl)c1ccc(CSCc2ccccc2Cl)o1 | 28.5 | -0.3 | -1.9 | -3.7 | 2.1
CC(=O)Oc1cccc(N2C(=O)c3ccccc3C2=O)c1 | 0.2 | -30.6* | 5.0 | 2.8 | -0.3
CC(C)n1c(=O)c2oc3ccccc3c2n(Cc2ccccc2F)c1=O | 1.5 | 20.7 | 0.2 | -3.6 | 0.4
Cc1ccc(CS(=O)(=O)c2ccccc2-c2nnc(-c3ccc(Cl)cc3)o2)cc1 | 15.2 | -38.8* | -6.1 | -2.9 | 0.7
COc1cccc(CNC(=O)c2ccncc2)c1 | 0.8 | 12.6 | -3.1 | 31.7* | 0.2
Cc1ccc(NC(=O)c2ccccc2OCC(=O)Nc2ccccc2F)cc1S(=O)(=O)N(C)C | 3.0 | -38.1* | -0.8 | 5.7 | 1.8
N#Cc1sc2nc(-c3cccs3)cc(-c3ccccc3)c2c1N | -1.1 | 1.4 | 0.1 | 7.2 | -0.2
Cc1ccc(CNC(=O)COC(=O)c2ccc(S(=O)(=O)N3CCCC3)cc2)cc1 | 3.7 | -30.4* | -2.9 | -5.0 | -0.3
CCOC(=O)c1ccccc1NS(=O)(=O)c1cnn(CC)c1C | 5.4 | -12.3 | -2.0 | 1.1 | 0.0
SMILES | D1 agonist | D1 antagonist | D1 potentiator | TRHR PAM | TRHR ag
COc1ccc2c(c1)-c1nc(NC(=O)c3cc(OC)c(OC)c(OC)c3)sc1CC2 | 7.5 | -4.3 | -3.6 | 1.6 | -0.3
O=C1C(c2cccc(Br)c2)N(CCc2ccccc2)C(=O)CN1C1CCCCC1 (centres undefined) | -1.8 | -33.1* | -1.0 | 5.8 | -0.6
Cc1ccc(CNC(=O)Cn2c(=O)n(-c3cccc(Cl)c3)c(=O)c3sc4ccccc4c32)cc1 | 6.6 | 13.2 | -1.4 | 2.4 | 0.4
CCOC(=O)Cc1c(C)nc(N)[nH]c1=O | 3.2 | -30.6* | -2.0 | -2.6 | 0.3
Cc1cc(C=O)c(C)n1-c1ccc(Oc2ccc([N+](=O)[O-])cn2)cc1 | 22.4 | -53.2* | -2.6 | -7.4 | 5.2
COC(=O)c1ccc(NC(=S)NCCc2ccccc2)cc1 | 11.9 | -10.1 | -8.4 | 2.7 | 0.3
COc1ccc(C(CCNCc2ccccc2)c2ccc(F)cc2)cc1 (centres undefined) | 28.6 | 3.9 | -4.2 | 2.3 | 2.0
COc1ccc(S(=O)(=O)N2CCC(N3CCN(Cc4ccc(F)cc4)C(=O)C3=O)CC2)cc1 | 2.4 | -35.9* | 1.0 | 3.1 | -1.1
Cc1cc(C=C(C#N)C#N)c(C)n1-c1ccccc1 | 4.7 | -18.1 | 1.4 | -9.3 | 0.7
CC(C)C[C@H]1CN=C(Nc2ccccc2)N1CCCC1CCCC1 | 40.9* | 19.9 | -5.5 | 3.2 | 0.4
COC(=O)NN=C1CCC(c2ccccc2)CC1 (centres undefined) | 0.1 | 3.6 | -0.4 | -1.0 | 0.4
Clc1ccccc1CN(Cc1ccccc1)C(c1cccs1)c1nnnn1C1CCCC1 (centres undefined) | 3.0 | -34.0* | -8.5 | -5.6 | 0.2
N#C/C(=C/c1ccc(N2CCCCC2)o1)C(=O)Nc1ccc(Cl)cc1 | 419.9* | -2.6 | -18.1 | 0.4 | 164.6*
Cc1ccc(C(=O)NC(C)C2CCCO2)o1 (centres undefined) | 8.3 | -10.6 | -9.6 | -0.2 | 0.0
Cc1ccc2c(c1)c1c(c(=O)n(Cc3ccccc3)c(=O)n1CC(=O)Nc1ccccc1C)n2C | 3.5 | -5.9 | -0.1 | 3.7 | -1.1
O=S(=O)(c1ccc(Cl)cc1)N1CCN(C2CCN(Cc3ccccc3)CC2)CC1 | 2.1 | 5.7 | -1.4 | 15.0 | -0.5
O=C(Cn1c(=O)nc(-c2ccccc2)c2ccccc21)NCc1ccccc1Cl | 9.6 | 8.2 | -1.5 | -4.8 | -0.6
CCOC(=O)CSc1nc(C)c(C(=O)OCC)s1 | 2.2 | -35.2* | 7.0 | -0.8 | 0.2
Cc1[nH]c(=S)c(C#N)c(C)c1CC(=O)c1ccc(Br)cc1 | 4.0 | 4.8 | 2.6 | 5.9 | 0.0
Cc1cccc(NC(=O)C2COc3ccccc3O2)c1 (centres undefined) | 3.0 | -31.7* | 4.5 | 3.1 | -0.8
CCOC(=O)N1CCN(C(=O)c2ccc3c(c2)N(Cc2ccccc2F)C(=O)c2ccccc2S3=O)CC1 (centres undefined) | 0.3 | -47.0* | -3.8 | 6.8 | -0.1
Nc1ccc2nc(SCC(=O)Nc3ccc(N4CCOCC4)c(Cl)c3)sc2c1 | 17.5 | -33.8* | -4.0 | 5.0 | -1.5
Nc1nonc1C(=O)N/N=C/c1cc(Br)ccc1O | 62.6* | -3.1 | -3.7 | 11.1 | 45.2*
COc1ccc(CCC(C)NC2C3CC4CC(C3)CC2C4)cc1 (centres undefined) | 10.3 | -71.2* | 0.0 | 6.2 | 1.0
CN(C)CCNC(=O)C(=O)NCC(c1cccnc1)N1CCN(c2ccccc2)CC1 (centres undefined) | 5.2 | -32.8* | -3.8 | 7.9 | 0.2
